The record followed here is PubChem BioAssay (EPA / NIEHS).

Molecules are shown by their SMILES. Calls of active or inactive are those of the source. Rule for the calls: active = hit-call score of the fitted dose curve at least 0.9, where 1 is the maximum; inactive = score below 0.9.

What all share (details): mRNA level, 48 h; actives raise or lower the signal
Read-out in one test: CYP2C8 (gene 1558)
Nature of the test: LTEA_HepaRG_CYP2C8: Life Technologies and Expression Analysis (LTEA) Assay for CYP2C8 using HepaRG (AID 2283483). The method in brief:
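HepaRG (human liver line), 48 h chemical exposure, 8-pt half-log series from 100 uM, 0.5% DMSO vehicle. Readout: CYP2C8 transcript by qRT-PCR, housekeeping-normalized. Bidirectional fit vs DMSO baseline.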

Read-out in the next test: CYP2E1 (gene 1571)
Description: LTEA_HepaRG_CYP2E1: Life Technologies and Expression Analysis (LTEA) Assay for CYP2E1 using HepaRG (AID 2283485). Summed up: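 Readout is qRT-PCR of CYP2E1 mRNA, normalized to three housekeeping genes and fitted bidirectionally against 0.5% DMSO. HepaRG cells were dosed 48 h at eight concentrations, highest 100 uM with half-log dilutions.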

Read-out in the next test: CYP4A11 (gene 1579)
Description: LTEA_HepaRG_CYP4A11: Life Technologies and Expression Analysis (LTEA) Assay for CYP4A11 using HepaRG (AID 2283486). Summed up: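 HepaRG, 48 h chem exposure, 8 conc (100 uM top, half-log), 0.5% DMSO vehicle; qRT-PCR readout, housekeeping-gene normalized; bidirectional curve fit vs DMSO baseline.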

Read-out in test [1]: DNA damage-inducible transcript 3 (DDIT3), DDIT3 (gene 1649)
Nature of the test: LTEA_HepaRG_DDIT3: Life Technologies and Expression Analysis (LTEA) Assay for DNA damage-inducible transcript 3 (DDIT3) using HepaRG (AID 2283488). Summed up:
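Cells are human HepaRG liver cells treated for 48 h with eight half-log concentrations up to 100 uM in 0.5% DMSO. Transcript levels come from qRT-PCR normalized to three housekeeping genes, with activity fitted in both directions relative to vehicle.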

Read-out in test [2]: Pro-epidermal growth factor (Homo sapiens) (UniProt P01133)
Nature of the test: LTEA_HepaRG_EGF: Life Technologies and Expression Analysis (LTEA) Assay for Epidermal growth factor (EGF) using HepaRG (AID 2283489). Summed up: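 HepaRG, 48 h dosing, 100 uM top, half-log x8, 0.5% DMSO. Readout: TaqMan qRT-PCR (Fluidigm array), housekeeping-normalized. Gain or loss of signal fit vs DMSO.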

Read-out in test [3]: Early growth response protein 1 (EGR1) transcription factor, EGR1 (gene 1958)
Nature of the test: LTEA_HepaRG_EGR1: Life Technologies and Expression Analysis (LTEA) Assay for Early growth response protein 1 (EGR1) transcription factor using HepaRG (AID 2283490). Summed up:
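HepaRG, 48 h exposure, 8-pt half-log series from 100 uM, 0.5% DMSO vehicle; EGR1 transcript by TaqMan qRT-PCR (Fluidigm array), housekeeping-normalized; bidirectional fit relative to DMSO baseline.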

Read-out in test [4]: Cytochrome P450 3A7 (Homo sapiens) (UniProt P24462)
Description: LTEA_HepaRG_CYP3A7: Life Technologies and Expression Analysis (LTEA) Assay for CYP3A7 using HepaRG (AID 2283492). The method in brief: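 Human HepaRG liver cells, 48 h post-plating, switched to serum-free induction medium and exposed in duplicate for 48 h. Dosing: 100 uM top, half-log dilutions, 8 points, 0.5% DMSO vehicle. Read-out: CYP3A7 mRNA, gain or loss fitted against DMSO baseline.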

Read-out in a further test: CYP3A5 (gene 1577)
Description: LTEA_HepaRG_CYP3A5: Life Technologies and Expression Analysis (LTEA) Assay for CYP3A5 using HepaRG (AID 2283493). Summed up:
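Human HepaRG hepatic cells receive 48 h chemical treatment at eight concentrations (half-log steps from 100 uM) in 0.5% DMSO. Expression of CYP3A5 is quantified by Fluidigm qRT-PCR and normalized to three reference genes.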

Read-out in test [5]: Fatty Acid-Binding Protein 1 (FABP1), FABP1 (gene 2168)
Description: LTEA_HepaRG_FABP1: Life Technologies and Expression Analysis (LTEA) Assay for Fatty Acid-Binding Protein 1 (FABP1) using HepaRG (AID 2283494). Summed up: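 qRT-PCR readout of FABP1 transcript (normalized to three housekeeping genes) after 48 h chemical exposure of HepaRG cells; eight concentrations, half-log steps, max 100 uM, 0.5% DMSO vehicle; gain or loss fitted relative to DMSO baseline.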

Read-out in test [6]: Cytochrome P450 4A22 (Homo sapiens) (UniProt Q5TCH4)
Description: LTEA_HepaRG_CYP4A22: Life Technologies and Expression Analysis (LTEA) Assay for Cytochrome P450 4A22 (CYP4A22) using HepaRG (AID 2283495). The method in brief:
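Readout is CYP4A22 transcript induction or loss, quantified by qRT-PCR and normalized to ACTB, GAPDH and POLR2A. Human HepaRG cells receive test chemicals for 48 h at eight half-log concentrations from 100 uM in 0.5% DMSO.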

Read-out in test [7]: Cytochrome P450 7A1 (Homo sapiens) (UniProt P22680)
Nature of the test: LTEA_HepaRG_CYP7A1: Life Technologies and Expression Analysis (LTEA) Assay for Cytochrome P450 7A1 (CYP7A1) using HepaRG (AID 2283496). Summed up:
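HepaRG, 48 h exposure, 8-pt half-log series from 100 uM, 0.5% DMSO vehicle, duplicates. Readout: TaqMan qRT-PCR mRNA vs three housekeeping genes; bidirectional curve fit against DMSO baseline.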

Read-out in test [8]: Glutathione S-Transferase (GSTA2), GSTA2 (gene 2939)
Description: LTEA_HepaRG_GSTA2: Life Technologies and Expression Analysis (LTEA) Assay for Glutathione S-Transferase (GSTA2) using HepaRG (AID 2283497). Summed up: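 qRT-PCR readout of GSTA2 transcript, normalized to three housekeeping genes, fitted bidirectionally against 0.5% DMSO baseline. Differentiated HepaRG cells received compound for 48 h at 8 concentrations (top 100 uM, half-log steps).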

Read-out in test [9]: Glutamate-cysteine ligase catalytic (GCLC), GCLC (gene 2729)
Nature of the test: LTEA_HepaRG_GCLC: Life Technologies and Expression Analysis (LTEA) Assay for Glutamate-cysteine ligase catalytic (GCLC) using HepaRG (AID 2283498). Summed up:
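HepaRG, 48 h exposure, 8-pt half-log series from 100 uM, 0.5% DMSO vehicle; TaqMan qRT-PCR for GCLC mRNA, housekeeping-normalized; bidirectional curve fit vs DMSO baseline.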

Read-out in test [10]: growth arrest and DNA damage 45 (GADD45G), GADD45G (gene 10912)
Nature of the test: LTEA_HepaRG_GADD45G: Life Technologies and Expression Analysis (LTEA) Assay for growth arrest and DNA damage 45 (GADD45G) using HepaRG (AID 2283499). The method in brief:
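Gain or loss of GADD45G mRNA, quantified by TaqMan qRT-PCR against three housekeeping genes, is fitted in both directions relative to 0.5% DMSO. Human HepaRG cultures receive test chemical for 48 h at up to 100 uM.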

Read-out in test [11]: Glutamate-cysteine ligase regulatory (GCLM), GCLM (gene 2730)
Nature of the test: LTEA_HepaRG_GCLM: Life Technologies and Expression Analysis (LTEA) Assay for Glutamate-cysteine ligase regulatory (GCLM) using HepaRG (AID 2283500). The method in brief: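 Endpoint is GCLM transcript level by qRT-PCR, normalized to three housekeeping genes, after 48 h chemical exposure of human HepaRG cells (0.5% DMSO vehicle, top 100 uM, half-log dilutions). Fitting was bidirectional relative to DMSO.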

Read-out in test [12]: Glutathione S-transferase M3 (GSTM3), GSTM3 (gene 2947)
Description: LTEA_HepaRG_GSTM3: Life Technologies and Expression Analysis (LTEA) Assay for Glutathione S-transferase M3 (GSTM3) using HepaRG (AID 2283501). Summed up: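 HepaRG, plated 48 h, then serum-free induction medium; test chemical 48 h, duplicate; 100 uM top, half-log x8, 0.5% DMSO. Read-out: GSTM3 mRNA (TaqMan qRT-PCR, Fluidigm array). Bidirectional fit vs DMSO.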

Read-out in test [13]: Cytochrome P450 3A4 (Homo sapiens) (UniProt P08684)
Description: LTEA_HepaRG_CYP3A4: Life Technologies and Expression Analysis (LTEA) Assay for CYP3A4 using HepaRG (AID 2283487). Summed up: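 Differentiated HepaRG cells, plated 48 h, then dosed 48 h in serum-free induction medium with 0.5% DMSO, 8 half-log concentrations up to 100 uM, duplicate. CYP3A4 mRNA by qRT-PCR, normalized to ACTB/GAPDH/POLR2A; bidirectional fit versus DMSO.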

Read-out in the next test: CYP2C9 (gene 1559)
Description: LTEA_HepaRG_CYP2C9: Life Technologies and Expression Analysis (LTEA) Assay for CYP2C9 using HepaRG (AID 2283484). The method in brief: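 HepaRG, 48 h dosing, 8-pt half-log series, top 100 uM, 0.5% DMSO vehicle. Read-out: CYP2C9 transcript by TaqMan qRT-PCR, housekeeping-normalized (ACTB/GAPDH/POLR2A). Gain or loss fitted vs DMSO baseline.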

Read-out in test [14]: Ezrin (EZR), EZR (gene 7430)
Nature of the test: LTEA_HepaRG_EZR: Life Technologies and Expression Analysis (LTEA) Assay for Ezrin (EZR) using HepaRG (AID 2283491). Summed up:
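EZR transcript levels came from Fluidigm qRT-PCR and were normalized to three housekeeping genes after 48 h chemical exposure of HepaRG cells. Dosing used an 8-point half-log series with a 100 uM top concentration in 0.5% DMSO, tested in duplicate; both directions were fitted versus vehicle.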

Sequence of Cytochrome P450 3A7 (Homo sapiens) (P24462 whole entry, looked up): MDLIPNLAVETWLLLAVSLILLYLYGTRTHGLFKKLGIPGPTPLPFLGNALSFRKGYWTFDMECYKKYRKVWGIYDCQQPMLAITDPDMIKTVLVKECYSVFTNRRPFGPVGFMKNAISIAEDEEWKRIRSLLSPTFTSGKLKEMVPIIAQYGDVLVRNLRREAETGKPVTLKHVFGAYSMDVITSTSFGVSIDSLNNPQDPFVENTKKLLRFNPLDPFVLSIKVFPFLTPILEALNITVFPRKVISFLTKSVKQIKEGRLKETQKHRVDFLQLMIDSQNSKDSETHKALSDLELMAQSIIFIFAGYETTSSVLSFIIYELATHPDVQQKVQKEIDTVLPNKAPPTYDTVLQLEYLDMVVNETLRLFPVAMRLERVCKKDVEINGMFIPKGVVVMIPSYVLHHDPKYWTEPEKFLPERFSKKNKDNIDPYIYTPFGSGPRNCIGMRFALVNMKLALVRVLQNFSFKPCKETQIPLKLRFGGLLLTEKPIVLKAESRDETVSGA
Sequence of Cytochrome P450 3A4 (Homo sapiens) (P08684 whole entry, looked up): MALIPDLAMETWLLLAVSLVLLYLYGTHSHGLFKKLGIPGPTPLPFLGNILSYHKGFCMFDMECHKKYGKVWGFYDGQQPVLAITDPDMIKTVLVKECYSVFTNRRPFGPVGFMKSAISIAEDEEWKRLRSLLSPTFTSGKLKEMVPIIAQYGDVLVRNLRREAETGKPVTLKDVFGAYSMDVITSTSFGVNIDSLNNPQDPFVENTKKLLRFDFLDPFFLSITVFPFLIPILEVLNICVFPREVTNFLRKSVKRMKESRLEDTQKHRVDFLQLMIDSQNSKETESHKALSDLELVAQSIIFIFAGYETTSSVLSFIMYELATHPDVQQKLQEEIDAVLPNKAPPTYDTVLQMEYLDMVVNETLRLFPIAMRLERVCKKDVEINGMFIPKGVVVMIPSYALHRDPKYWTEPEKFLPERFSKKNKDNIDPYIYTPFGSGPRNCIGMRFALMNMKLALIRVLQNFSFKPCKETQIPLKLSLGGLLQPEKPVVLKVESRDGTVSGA

One may read the AC50 as the concentration at which the activity in the assay is half-maximal. Regarding `O=C(O)c1cc(Oc2ccc(C(F)(F)F)cc2Cl)ccc1[N+](=O)[O-]`, the AC50 is 8.77 µM (active) with CYP2C8 (gene 1558); 50 µM (active) with CYP4A11 (gene 1579); 50 µM (active) in [4]; 50 µM (active) with CYP3A5 (gene 1577); 20.3 µM (active) in test [5]. The result (with CYP2E1 (gene 1571); in [1]; in test [2]; in test [3]; in test [6]; in test [7]) was inactive. Besides, the compound was called inactive in [8], in [9], in test [10], in [11] and in test [12].
For `CC(=NC#N)N(C)Cc1ccc(Cl)nc1`, the AC50 (with CYP2C8 (gene 1558); in test [13]; in test [4]) was 50 µM (active) throughout. In addition, the compound was called inactive (with CYP2E1 (gene 1571); in the test with CYP4A11 (gene 1579); in [1]; in [2]; in test [3]; with CYP3A5 (gene 1577)). Besides, the call in test [5], in test [6], in test [7], in [8], in test [9] and in test [10] was inactive. The result in [11] and in test [12] was inactive.
With `CSC1=N[C@@](C)(c2ccccc2)C(=O)N1Nc1ccccc1`, the AC50 with CYP2C8 (gene 1558) is 34.6 µM (active); with CYP2C9 (gene 1559), 33.8 µM (active); with CYP2E1 (gene 1571), 20.9 µM (active); with CYP4A11 (gene 1579), 27.1 µM (active); in test [13], 67.6 µM (active); in [1] it was 28 µM (active). The AC50 is 31.9 µM (active) in test [3]; 25.6 µM (active) in [4]; 53.8 µM (active) in test [5]; 30.6 µM (active) in [6]; 38 µM (active) in test [7]; 13.5 µM (active) in [10]. Also, the AC50 in test [11] is 25 µM (active); in test [12] it was 76.6 µM (active). The outcome (in test [2]; with CYP3A5 (gene 1577); in test [9]) was inactive.
Consider `C[N+]1(C)CCCCC1`, for which the compound was called inactive (with CYP2C8 (gene 1558); in the test with CYP2E1 (gene 1571); with CYP4A11 (gene 1579); in [13]; in test [1]; in test [2]). Further, the call (in test [3]; in [14]; in test [4]; with CYP3A5 (gene 1577); in [5]; in test [6]) was inactive. Besides, the compound was called inactive in test [7], in [8], in test [9], in [10], in test [11] and in test [12].
With `CCOP(=S)(OCC)Oc1ccc([N+](=O)[O-])cc1`, the compound was classed as inactive (with CYP2C8 (gene 1558); with CYP2C9 (gene 1559); in the test with CYP4A11 (gene 1579); in test [1]; in test [2]; in test [3]). Also, the result (with CYP3A5 (gene 1577); in [5]; in test [6]; in test [9]; in [10]; in [11]) was inactive. Moreover, the outcome in test [12] was inactive. The AC50 is 7.92 µM (active) in the test with CYP2E1 (gene 1571), 8.92 µM (active) in test [13], 6.02 µM (active) in [4] and 1.78 µM (active) in [7].
As to `CCOP(=S)(OCC)SCCSCC`, the outcome (with CYP2C8 (gene 1558); with CYP2E1 (gene 1571); with CYP4A11 (gene 1579); in [1]; in [2]; in [3]) was inactive. The compound was classed as inactive (in test [4]; in the test with CYP3A5 (gene 1577); in test [5]; in test [6]; in test [7]; in test [9]). Moreover, the compound was classed as inactive in test [10], in test [11] and in test [12]. The AC50 in [13] was 22.2 µM (active).
Regarding `CCCCOC(=O)[C@@H](C)Oc1ccc(Oc2ccc(C#N)cc2F)cc1`, the compound was classed as inactive (with CYP2C8 (gene 1558); with CYP2E1 (gene 1571); in [13]; in [1]; in test [2]; in test [3]). The compound was classed as inactive (in [14]; in test [4]; in the test with CYP3A5 (gene 1577); in [5]; in test [7]; in [8]). In addition, the compound was called inactive in test [9], in [10], in test [11] and in test [12]. The concentration at half-maximal activity (AC50) with CYP4A11 (gene 1579) was 32.4 µM (active); in test [6], 18.7 µM (active).
